Values joined by “and” are separate entries in the source; they are usually repeats but may differ in a detail not shown here. Equal values may be shown once. A structure can be active in one record and inactive in another. Active and inactive are the calls of the source. The calls were made as follows: active = hit-call score of the fitted dose curve at least 0.9, where 1 is the maximum; inactive = score below 0.9.
Experiments:
[1] = read-out: Vascular cell adhesion molecule 1 (VCAM1), VCAM1 (gene 7412); test: BSK_4H_VCAM1: BioMAP Diversity Plus: 4H Assay for Vascular cell adhesion molecule 1 (VCAM1) Biomarker Activity (AID 2283033); conditions: primary human endothelial cells (HUVEC); actives raise or lower the signal
Outline: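 HUVEC, 24 h post-dose; VCAM-1 by ELISA. Bidirectional curve fit vs DMSO baseline. Parallel SRB total-protein stain (0.1% SRB after 10% TCA fixation, 560 nm) for cytotoxicity.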

[2] = read-out: Interferon-gamma inducible Protein 10 (IP10), CXCL10 (gene 3627); test: BSK_BE3C_IP10: BioMAP Diversity Plus: BE3C Assay for Interferon-gamma inducible Protein 10 (IP10) Biomarker Activity (AID 2283034); conditions: primary human bronchial epithelial cells; actives raise or lower the signal
Outline: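 ELISA readout of IP-10 in BE3C system: primary human bronchial epithelial cells, 24 h post-dosing; bidirectional curve fit vs DMSO baseline.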

[3] = read-out: Monokine induced gamma interferon (MIG), CXCL9 (gene 4283); test: BSK_BE3C_MIG: BioMAP Diversity Plus: BE3C Assay for Monokine induced gamma interferon (MIG) Biomarker Activity (AID 2283035); conditions: primary human bronchial epithelial cells; actives raise or lower the signal
Outline: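 hu bronchial epithelial 1° cells, 24 h cpd; MIG by ELISA; bidirectional fit, DMSO = baseline.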

[4] = read-out: Transforming growth factor beta 1 (TGFb1), TGFB1 (gene 7040); test: BSK_BE3C_TGFb1: BioMAP Diversity Plus: BE3C Assay for Transforming growth factor beta 1 (TGFb1) Biomarker Activity (AID 2283036); conditions: primary human bronchial epithelial cells; actives raise or lower the signal
Outline: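 Read-out: ELISA for TGF-b1 in primary human bronchial epithelial cultures, 24 h post-dose. Bidirectional curve fitting vs DMSO control; gain or loss of signal both scored.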

[5] = read-out: Plasminogen activator inhibitor-1 (PAI1), SERPINE1 (gene 5054); test: BSK_BE3C_PAI1: BioMAP Diversity Plus: BE3C Assay for Plasminogen activator inhibitor-1 (PAI1) Biomarker Activity (AID 2283037); conditions: primary human bronchial epithelial cells; actives raise or lower the signal
Outline: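 ELISA read-out of PAI-1 from human bronchial epithelial primary cells, 24 h post-dosing; bidirectional curve fit vs DMSO baseline, gain or loss of signal scored.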

[6] = read-out: urokinase plasminogen activator (uPA), PLAU (gene 5328); test: BSK_BE3C_uPA: BioMAP Diversity Plus: BE3C Assay for urokinase plasminogen activator (uPA) Biomarker Activity (AID 2283038); conditions: primary human bronchial epithelial cells; actives raise or lower the signal
Outline: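 Primary human bronchial epithelial cells, uPA measured by ELISA 24 h after dosing. Bidirectional change relative to DMSO; cytotoxicity checked in parallel cultures by sulforhodamine B total-protein staining.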

[7] = read-out: Urokinase-type plasminogen activator receptor (uPAR), PLAUR (gene 5329); test: BSK_BE3C_uPAR: BioMAP Diversity Plus: BE3C Assay for Urokinase-type plasminogen activator receptor (uPAR) Biomarker Activity (AID 2283039); conditions: primary human bronchial epithelial cells; actives raise or lower the signal
Outline: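 ELISA readout of uPAR on human lung primary bronchial epithelial cells, 24 h post-dosing. Bidirectional curve fit relative to DMSO vehicle baseline; gain or loss of signal both scored.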

[8] = read-out: Interleukin-6 (IL6), IL6 (gene 3569); test: BSK_CASM3C_IL6: BioMAP Diversity Plus: CASM3C Assay for Interleukin-6 (IL6) Biomarker Activity for (AID 2283040); conditions: primary human coronary artery smooth muscle cells; actives raise or lower the signal
[9] = read-out: Tissue plasminogen activator (tPA), PLAT (gene 5327); test: BSK_BE3C_tPA: BioMAP Diversity Plus: BE3C Assay for Tissue plasminogen activator (tPA) Biomarker Activity (AID 2283041); conditions: primary human bronchial epithelial cells; actives raise or lower the signal
Outline: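 ELISA read-out of tPA on human primary bronchial epithelial cells, 24 h post-dosing; bidirectional fit vs DMSO negative control/baseline.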

[10] = read-out: Interleukin-8 (IL8), CXCL8 (gene 3576); test: BSK_CASM3C_IL8: BioMAP Diversity Plus: CASM3C Assay for Interleukin-8 (IL8) Biomarker Activity (AID 2283042); conditions: primary human coronary artery smooth muscle cells; actives raise or lower the signal;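 also: IL-8 protein level quantified by ELISA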

Measured: AC50

Cc1cccc2c1ccc1ccccc12
inactive: [1] | [2] | [3] | [4] | [5] | [6] | [7] | [8] | [9] | [10]

NC(=NCCCCCCN=C(N)/N=C(\N)Nc1ccc(Cl)cc1)/N=C(\N)Nc1ccc(Cl)cc1
active: [1] 5.68 µM | [2] 4.26 µM | [3] 11.9 µM | [5] 1.46 µM | [6] 3.31 µM | [7] 3.1 µM | [8] 7.19 µM | [9] 1.37 µM | [10] 9.32 µM
inactive: [4]

COc1cc(OC)nc(NC(=O)NS(=O)(=O)Nc2ccccc2C(=O)N(C)C)n1
active: [10] 0.0224 µM
inactive: [1] | [2] | [3] | [4] | [5] | [6] | [7] | [8] | [9]

Cc1ccc(C(=O)c2ccccc2)cc1
active: [1] 30.2 µM | [10] 0.0224 µM
inactive: [2] | [3] | [4] | [5] | [6] | [7] | [8] | [9]

CCCCCCCCCCCCOS(=O)(=O)O
active: [2] 12.5 µM | [3] 26.4 µM | [4] 28.7 µM | [5] 33.3 µM | [6] 31.6 µM | [7] 32.8 µM | [9] 27.5 µM
inactive: [1] | [8] | [10]

OCC(F)(F)C(F)(F)C(F)(F)C(F)(F)C(F)(F)C(F)(F)C(F)(F)C(F)(F)C(F)(F)C(F)(F)C(F)(F)F
active: [2] 0.218 µM
inactive: [1] | [2] | [3] | [5] | [6] | [7] | [8] | [9] | [10]

CCCCC(CC)C(=O)O (stereo unspecified)
inactive: [1] | [2] | [3] | [4] | [5] | [6] | [7] | [8] | [9] | [10]

COCN(COC)c1nc(N(COC)COC)nc(N(COC)COC)n1
inactive: [1] | [2] | [3] | [4] | [5] | [6] | [7] | [8] | [9] | [10]

O=C(CCCN1CCC(O)(c2ccc(Cl)cc2)CC1)c1ccc(F)cc1
inactive: [2] | [3] | [4] | [5] | [6] | [7] | [8] | [9] | [10]
active: [1] 20 µM

CC(C)(C)c1ccc(O)c(O)c1
active: [1] 17.1 µM
inactive: [2] | [3] | [4] | [5] | [6] | [7] | [8] | [9]

O=C1c2ccc(O)c(O)c2C(=O)c2c(O)ccc(O)c21
inactive: [1] | [2] | [3] | [4] | [5] | [6] | [7] | [8] | [9] | [10]

CN(C)c1ccc(C(=C2C=CC(=[N+](C)C)C=C2)c2ccccc2)cc1
active: [1] 0.016 µM | [2] 0.202 µM | [3] 0.561 µM | [6] 0.958 µM | [7] 0.186 µM | [8] 0.103 µM | [10] 1.98 µM
inactive: [4] | [5] | [9]

CC1=NN(c2ccccc2)C(=O)C1
inactive: [1] | [2] | [3] | [4] | [5] | [6] | [7] | [8] | [9] | [10]

COc1cccc(O)c1
inactive: [1] | [2] | [3] | [4] | [5] | [6] | [7] | [8] | [9] | [10]

O=P(O)(O)CCC(F)(F)C(F)(F)C(F)(F)C(F)(F)C(F)(F)C(F)(F)F
inactive: [1] | [2] | [3] | [5] | [6] | [7] | [8] | [9] | [10]
active: [2] 3.21 µM

O=C(NCc1ncc(C(F)(F)F)cc1Cl)c1c(Cl)cccc1Cl
inactive: [1] | [2] | [3] | [4] | [5] | [6] | [7] | [8] | [9] | [10]

CCCCCCCCCCCCCCCCCC[N+](C)(C)Cc1ccccc1
inactive: [4] | [5] | [7] | [9]
active: [1] 2.8 µM | [2] 4.27 µM | [3] 5.77 µM | [6] 10 µM | [8] 4.87 µM | [10] 12.6 µM

N=C(N)c1ccc(OCCCCCOc2ccc(C(=N)N)cc2)cc1
active: [2] 24.1 µM | [5] 10.3 µM | [6] 17.5 µM | [8] 20.7 µM | [10] 24.1 µM
inactive: [1] | [3] | [4] | [7] | [9]

OCC(CO)(CBr)CBr
inactive: [1] | [2] | [3] | [4] | [5] | [6] | [7] | [8] | [9] | [10]

CN(Cc1cnc2nc(N)nc(N)c2n1)c1ccc(C(=O)N[C@@H](CCC(=O)O)C(=O)O)cc1
active: [5] 2.71 µM
inactive: [1] | [2] | [3] | [4] | [5] | [6] | [7] | [8] | [9] | [10]

C[C@]12CC[C@@H]3c4ccc(O)cc4CC[C@H]3[C@@H]1C[C@@H](O)[C@@H]2O
inactive: [1] | [2] | [3] | [4] | [5] | [6] | [7] | [8] | [9] | [10]

CCCCC(CC)C(=O)OCCOCCOCCOCCOC(=O)C(CC)CCCC (stereo unspecified)
inactive: [1] | [2] | [3] | [4] | [5] | [6] | [7] | [9] | [10]
active: [8] 11.3 µM

CCCCCCCCCCCCCCC
inactive: [1] | [2] | [3] | [4] | [5] | [6] | [7] | [8] | [9] | [10]

OCCN1CN(CCO)CN(CCO)C1
inactive: [2] | [3] | [4] | [5] | [6] | [7] | [8] | [9] | [10]
active: [1] 29.8 µM

CCCCc1oc2ccccc2c1C(=O)c1cc(I)c(OCCN(CC)CC)c(I)c1
active: [1] 19.6 µM | [2] 12 µM | [3] 23.3 µM | [4] 12.2 µM | [5] 18.8 µM | [6] 20.1 µM | [7] 20.6 µM | [8] 27.8 µM | [9] 9.06 µM | [10] 23.9 µM

CCCCCc1ccc(O)cc1
active: [1] 24.9 µM | [2] 16.6 µM | [3] 32.8 µM | [4] 20 µM | [5] 20 µM | [6] 27.2 µM | [7] 30.5 µM | [8] 20 µM | [9] 11.6 µM | [10] 20 µM

CS(=O)(=O)c1ccc([C@@H](CC2CCCC2)C(=O)Nc2cnccn2)cc1Cl
active: [2] 31 µM | [5] 29.2 µM
inactive: [1] | [3] | [4] | [6] | [7] | [8] | [9] | [10]

O=C(NO)c1ccccc1
inactive: [1] | [2] | [3] | [4] | [5] | [6] | [7] | [8] | [9] | [10]

CCCCCCCCCCCC
inactive: [6] | [7] | [8] | [9] | [10]
active: [1] 33.4 µM and 32.1 µM | [2] 7.03 µM and 6.14 µM | [3] 9 µM and 9.5 µM | [5] 9.17 µM and 6.53 µM

CCC(C)c1ccccc1O (stereo unspecified)
inactive: [1] | [2] | [3] | [4] | [5] | [6] | [7] | [8] | [9] | [10]

CN(CCO)S(=O)(=O)C(F)(F)C(F)(F)C(F)(F)C(F)(F)C(F)(F)C(F)(F)C(F)(F)C(F)(F)F
inactive: [1] | [2] | [3] | [5] | [6] | [7] | [8] | [9] | [10]

C=CC(C)(CCC=C(C)C)OC(C)=O (stereo unspecified)
active: [1] 30.5 µM | [2] 26.6 µM | [7] 27.1 µM | [9] 26.3 µM
inactive: [3] | [4] | [5] | [6] | [8] | [10]

CCOC(=O)CN[C@@H](C(=O)N1CC[C@H]1C(=O)NCc1ccc(/C(N)=N/O)cc1)C1CCCCC1
inactive: [1] | [2] | [3] | [4] | [5] | [6] | [7] | [8] | [9] | [10]

C=COC(=O)C(C)(C)CCCCCC
inactive: [3] | [4] | [7] | [10]
active: [1] 30.2 µM | [2] 33.5 µM | [5] 29.4 µM | [6] 20 µM | [8] 32 µM | [9] 20 µM

O=C1OC2(c3ccccc31)c1cc(I)c(O)c(I)c1Oc1c2cc(I)c(O)c1I
active: [2] 13.6 µM | [3] 19.9 µM | [4] 3.9 µM | [5] 4.07 µM | [6] 8.35 µM | [7] 6.1 µM | [8] 0.9 µM | [9] 5.58 µM
inactive: [10]

O=C(O)C(F)(F)OC(F)(F)C(F)(F)OC(F)(F)C(F)(F)OC(F)(F)C(F)(F)C(F)(F)C(F)(F)F
active: [1] 48.4 µM and 50.2 µM | [2] 4.85 µM and 4.88 µM | [3] 4.58 µM and 4.77 µM | [5] 4.78 µM and 4.58 µM | [6] 3.94 µM and 3.9 µM | [7] 5.83 µM and 5.88 µM | [9] 4.98 µM and 4.8 µM
inactive: [8] | [10]

— PubChem BioAssay (EPA / NIEHS)
